In PubChem BioAssay (NCATS):
Inconclusive results are not listed. Calls of active or inactive are those of the source. Unless noted, calls come from the whole dose curve; as a rule, active = well fitted curve in the direction sought with a large enough effect; inconclusive = small, poorly fitted or top-dose-only effect, or another doubt; inactive = no such curve, though single readings can be large; an effect the other way counts as inactive or inconclusive.

Columns and labels:
[1] = qHTS for differential inhibitors of proliferation of Plasmodium falciparum line GB4 (AID 1816); conditions: Potency: Plasmodium falciparum GB4 proliferation inhibition;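 note: potency is the fitted concentration of half-maximal effect; parasite growth measured after 72 h incubation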
[2] = qHTS for differential inhibitors of proliferation of Plasmodium falciparum line 3D7 (AID 1876);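 note: parasite growth measured after three days of culture; 0% = vehicle wells and -100% = reference inhibitor wells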
[3] = qHTS for differential inhibitors of proliferation of Plasmodium falciparum line D10 (AID 1877);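 note: parasites grown with compound for 72 h before DNA staining; plate controls were vehicle wells for no effect and reference inhibitor wells for full effect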
[4] = qHTS for differential inhibitors of proliferation of Plasmodium falciparum line Dd2 (AID 1882); conditions: Potency: Plasmodium falciparum Dd2 proliferation inhibition;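 note: series mostly up to about 29 µM; plate controls were DMSO vehicle for no effect and 0.29 µM artemisinin for full effect; nearly all actives have a fitted effect of over 65% in size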
Method in brief: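 Dd2-infected erythrocytes (0.3% parasitemia, 2.5% hematocrit final) incubated with compound 72 h at 37 C, 5% CO2; lysed with saponin/Triton buffer containing SYBR Green I, incubated overnight in the dark, then read by fluorescence (485/535 nm). Normalized to 0.29 uM artemisinin and DMSO.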

[5] = qHTS for differential inhibitors of proliferation of Plasmodium falciparum line W2 (AID 1883); conditions: Potency: Plasmodium falciparum W2 proliferation inhibition;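 note: potency is the fitted concentration of half-maximal effect; parasites grown with compound for 72 h before lysis and staining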
[6] = qHTS for differential inhibitors of proliferation of Plasmodium falciparum line HB3 (AID 1886); conditions: Potency: Plasmodium falciparum HB3 proliferation inhibition;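 note: parasites grown with compound for 72 h before SYBR Green readout; plate controls were vehicle for no effect and reference inhibitor for full effect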
[7] = molecular target: Ferritin light chain (Equus caballus) (UniProt P02791); assay: qHTS Validation Assay for Identification of Novel General Anesthetics (AID 2323); note: series mostly up to about 77 µM; % is set by controls: 0 for no effect and ±100 for the full control effect
Chain of Ferritin light chain (Equus caballus) (P02791 2-175 limits assumed): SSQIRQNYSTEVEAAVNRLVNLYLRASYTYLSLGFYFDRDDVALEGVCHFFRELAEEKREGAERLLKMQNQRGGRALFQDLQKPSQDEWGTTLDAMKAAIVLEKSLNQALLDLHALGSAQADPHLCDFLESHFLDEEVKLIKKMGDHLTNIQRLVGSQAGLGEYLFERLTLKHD
Method in brief: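 Horse-spleen apoferritin (10 uM) in PBS with 50% saturated 1-aminoanthracene; compounds pin-transferred, 10 min at room temperature. Fluorescence read at 380/535 nm, normalized to free 1-AMA and 1-AMA/apoferritin values; four-parameter Hill fit.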

[8] = molecular target: ATP-dependent DNA helicase Q1 (Homo sapiens) (UniProt P46063); assay: qHTS Validation Assay for Inhibitors of RecQ-Like Dna Helicase 1 (RECQ1) (AID 2353);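 note: plate controls were DMSO vehicle for no effect and enzyme-free control for full effect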
Method in brief: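 50 nM RECQ1T1 preincubated 15 min with compound in Tris pH 8.0 buffer with MgCl2, DTT, Tween-20 and 2.5 ug/ml poly(dI-dC); started with 200 nM TAMRA/BHQ-2 forked duplex and 2 mM ATP. Unwinding read as fluorescence (525/598 nm), two reads 2 h apart.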

[9] = molecular target: RecQ-like DNA helicase BLM (Homo sapiens) (UniProt P54132); assay: qHTS Validation Assay for Inhibitors of Bloom's syndrome helicase (BLM) (AID 2364);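 note: plate controls were DMSO vehicle for no effect and enzyme-free control for full effect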
Chain of RecQ-like DNA helicase BLM (Homo sapiens) (P54132 whole entry, looked up): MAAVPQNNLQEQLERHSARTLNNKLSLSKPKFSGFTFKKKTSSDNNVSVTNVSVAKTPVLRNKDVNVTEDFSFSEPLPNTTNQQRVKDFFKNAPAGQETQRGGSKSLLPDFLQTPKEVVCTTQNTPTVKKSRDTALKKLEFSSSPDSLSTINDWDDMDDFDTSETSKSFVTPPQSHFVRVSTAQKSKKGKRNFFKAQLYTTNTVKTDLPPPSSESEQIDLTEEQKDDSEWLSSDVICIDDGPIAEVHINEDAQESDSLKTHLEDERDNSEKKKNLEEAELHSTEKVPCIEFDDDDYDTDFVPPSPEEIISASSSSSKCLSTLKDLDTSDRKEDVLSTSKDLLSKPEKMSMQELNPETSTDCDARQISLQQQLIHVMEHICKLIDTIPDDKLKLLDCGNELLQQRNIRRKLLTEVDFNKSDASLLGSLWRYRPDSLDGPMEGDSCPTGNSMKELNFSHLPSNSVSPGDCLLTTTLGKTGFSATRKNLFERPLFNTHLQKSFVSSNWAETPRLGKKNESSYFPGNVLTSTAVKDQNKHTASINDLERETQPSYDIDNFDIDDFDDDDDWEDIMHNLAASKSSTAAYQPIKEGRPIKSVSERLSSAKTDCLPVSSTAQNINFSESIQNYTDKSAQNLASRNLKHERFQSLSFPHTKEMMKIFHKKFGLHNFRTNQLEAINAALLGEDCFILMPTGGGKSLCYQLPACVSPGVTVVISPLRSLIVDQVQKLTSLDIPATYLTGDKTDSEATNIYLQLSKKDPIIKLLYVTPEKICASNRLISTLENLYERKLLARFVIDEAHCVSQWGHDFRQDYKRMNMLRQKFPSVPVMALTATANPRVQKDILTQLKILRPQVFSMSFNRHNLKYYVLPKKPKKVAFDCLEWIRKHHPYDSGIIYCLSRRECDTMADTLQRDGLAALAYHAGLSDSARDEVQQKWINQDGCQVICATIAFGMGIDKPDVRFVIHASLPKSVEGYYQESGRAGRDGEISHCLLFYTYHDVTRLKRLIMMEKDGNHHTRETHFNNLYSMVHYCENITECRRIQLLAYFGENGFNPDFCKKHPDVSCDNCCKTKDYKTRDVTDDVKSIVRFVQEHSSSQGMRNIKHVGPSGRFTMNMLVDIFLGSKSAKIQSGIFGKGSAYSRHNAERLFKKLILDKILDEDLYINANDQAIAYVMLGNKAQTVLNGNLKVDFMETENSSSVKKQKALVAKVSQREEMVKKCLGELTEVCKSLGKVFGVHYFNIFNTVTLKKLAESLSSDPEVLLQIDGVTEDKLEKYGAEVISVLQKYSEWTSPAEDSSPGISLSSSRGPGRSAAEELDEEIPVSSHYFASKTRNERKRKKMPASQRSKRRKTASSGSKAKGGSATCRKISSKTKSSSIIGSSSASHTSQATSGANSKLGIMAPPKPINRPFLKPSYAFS
Method in brief: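 50 nM BLM preincubated 15 min at room temperature with compound in pH 8.0 Tris buffer containing 2.5 ug/ml poly(dI-dC); started with 200 nM TAMRA/BHQ-2 forked duplex and 2 mM ATP (final). Unwinding read as TAMRA fluorescence increase, two reads 2 h apart.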

[10] = Quantitative high throughput screen for delayed death inhibitors of the malarial parasite plastid, 96 hour incubation (AID 488745); note: series mostly up to about 29 µM; % is set by controls: 0 for no effect and ±100 for the full control effect; nearly all actives have a fitted effect of over 70% in size
Method in brief: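 Luciferase-expressing P. falciparum in erythrocytes (2% hematocrit, 0.1% parasitemia) incubated with compound for 96 h at 37 C, 5% CO2, in RPMI 1640 with 0.5% Albumax. Growth inhibition read as decreased luminescence.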

[11] = Quantitative high throughput screen for delayed death inhibitors of the malarial parasite plastid, 48 hour incubation (AID 488752); note: % is set by controls: 0 for no effect and ±100 for the full control effect; nearly all actives have a fitted effect of over 65% in size
Method in brief: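 Erythrocytes infected with firefly luciferase-expressing P. falciparum (2% hematocrit, 0.1% parasitemia) cultured with compound for 48 h at 37 C, 5% CO2, in RPMI 1640/0.5% Albumax. Growth inhibition read as loss of luminescence.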

[12] = molecular target: M-phase phosphoprotein 8 (Homo sapiens) (UniProt Q99549); assay: qHTS Validation Assay for Inhibitors for MPP8 Chromodomain Interactions with Methylated Histone Tails (AID 488949); note: top concentration of the series differs between compounds; % is set by controls: 0 for no effect and ±100 for the full control effect; nearly all actives have a fitted effect of over 55% in size
Chain of M-phase phosphoprotein 8 (Homo sapiens) (Q99549 whole entry, looked up): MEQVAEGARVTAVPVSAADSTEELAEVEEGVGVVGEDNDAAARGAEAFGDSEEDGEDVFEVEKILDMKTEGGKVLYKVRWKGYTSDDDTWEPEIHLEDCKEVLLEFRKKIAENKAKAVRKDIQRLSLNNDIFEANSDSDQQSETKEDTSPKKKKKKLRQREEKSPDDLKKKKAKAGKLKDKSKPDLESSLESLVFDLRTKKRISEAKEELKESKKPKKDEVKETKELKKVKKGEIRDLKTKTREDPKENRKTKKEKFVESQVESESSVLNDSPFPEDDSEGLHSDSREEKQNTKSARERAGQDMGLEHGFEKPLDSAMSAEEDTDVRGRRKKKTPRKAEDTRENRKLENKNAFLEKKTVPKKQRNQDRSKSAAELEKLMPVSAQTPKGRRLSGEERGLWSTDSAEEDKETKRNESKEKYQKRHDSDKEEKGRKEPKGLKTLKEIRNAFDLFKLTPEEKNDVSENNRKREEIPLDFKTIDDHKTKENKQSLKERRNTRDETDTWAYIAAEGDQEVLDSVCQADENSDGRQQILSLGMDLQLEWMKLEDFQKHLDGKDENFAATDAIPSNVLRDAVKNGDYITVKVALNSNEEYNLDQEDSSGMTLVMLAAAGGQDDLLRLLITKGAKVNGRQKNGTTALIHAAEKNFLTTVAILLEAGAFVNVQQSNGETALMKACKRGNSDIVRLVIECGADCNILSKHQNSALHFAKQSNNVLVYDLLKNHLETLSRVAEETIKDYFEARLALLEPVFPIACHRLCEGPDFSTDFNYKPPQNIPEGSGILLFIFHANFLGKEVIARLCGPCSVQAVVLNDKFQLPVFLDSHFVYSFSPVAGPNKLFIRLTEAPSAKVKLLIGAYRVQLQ
Method in brief: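 MPP8 (50 nM) was pre-bound to 50 nM biotinylated H3(1-18)K9me3 peptide in PBS pH 7.4 with 0.01% Tween-20. Compounds were then added for 30 min at room temperature, and complex disruption was read by AlphaScreen with streptavidin donor and nickel-chelate acceptor beads.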

[13] = molecular target: Transient receptor potential cation channel subfamily V member 1 (Homo sapiens) (UniProt Q8NER1); assay: HTS Assay for Compounds that Act as Enhancers of the Vanilloid Receptor 1 (AID 488979); note: 0% is about no effect
Chain of Transient receptor potential cation channel subfamily V member 1 (Homo sapiens) (Q8NER1 whole entry, looked up): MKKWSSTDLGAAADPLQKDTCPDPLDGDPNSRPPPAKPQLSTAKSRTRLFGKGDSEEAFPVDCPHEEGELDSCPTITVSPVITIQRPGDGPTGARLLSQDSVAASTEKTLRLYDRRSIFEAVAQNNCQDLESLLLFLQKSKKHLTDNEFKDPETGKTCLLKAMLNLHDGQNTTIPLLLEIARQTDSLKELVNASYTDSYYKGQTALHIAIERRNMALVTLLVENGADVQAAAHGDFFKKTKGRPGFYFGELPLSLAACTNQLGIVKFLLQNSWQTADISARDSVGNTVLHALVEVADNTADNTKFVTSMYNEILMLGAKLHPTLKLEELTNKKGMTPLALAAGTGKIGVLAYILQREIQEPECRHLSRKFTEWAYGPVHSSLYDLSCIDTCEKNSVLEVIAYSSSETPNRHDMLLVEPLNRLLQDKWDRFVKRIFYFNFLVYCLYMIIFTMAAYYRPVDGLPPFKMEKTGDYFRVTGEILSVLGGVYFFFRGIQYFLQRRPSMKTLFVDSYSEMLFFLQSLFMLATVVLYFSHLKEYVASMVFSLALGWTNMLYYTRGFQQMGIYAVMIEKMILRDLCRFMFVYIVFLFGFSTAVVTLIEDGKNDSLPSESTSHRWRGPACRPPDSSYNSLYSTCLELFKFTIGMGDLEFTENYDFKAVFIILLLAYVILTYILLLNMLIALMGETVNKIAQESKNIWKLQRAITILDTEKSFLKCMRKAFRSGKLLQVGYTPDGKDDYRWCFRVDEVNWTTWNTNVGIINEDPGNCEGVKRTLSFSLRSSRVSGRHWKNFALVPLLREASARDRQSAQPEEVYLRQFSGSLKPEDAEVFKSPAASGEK
Method in brief: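 TRPV1 cells loaded with Fluo-8 calcium dye; compound added and Ca2+ signal (ex 480/em 520 nm) followed 3 min, then capsaicin at EC20 added and read 2 more min to detect enhancement.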

[14] = molecular target: Thyrotropin receptor (Homo sapiens) (UniProt P16473); assay: qHTS Assay for Antagonists of the Thyroid Stimulating Hormone Receptor (AID 488980); note: series mostly up to about 58 µM; 0% is about no effect
Chain of Thyrotropin receptor (Homo sapiens) (P16473 whole entry, looked up): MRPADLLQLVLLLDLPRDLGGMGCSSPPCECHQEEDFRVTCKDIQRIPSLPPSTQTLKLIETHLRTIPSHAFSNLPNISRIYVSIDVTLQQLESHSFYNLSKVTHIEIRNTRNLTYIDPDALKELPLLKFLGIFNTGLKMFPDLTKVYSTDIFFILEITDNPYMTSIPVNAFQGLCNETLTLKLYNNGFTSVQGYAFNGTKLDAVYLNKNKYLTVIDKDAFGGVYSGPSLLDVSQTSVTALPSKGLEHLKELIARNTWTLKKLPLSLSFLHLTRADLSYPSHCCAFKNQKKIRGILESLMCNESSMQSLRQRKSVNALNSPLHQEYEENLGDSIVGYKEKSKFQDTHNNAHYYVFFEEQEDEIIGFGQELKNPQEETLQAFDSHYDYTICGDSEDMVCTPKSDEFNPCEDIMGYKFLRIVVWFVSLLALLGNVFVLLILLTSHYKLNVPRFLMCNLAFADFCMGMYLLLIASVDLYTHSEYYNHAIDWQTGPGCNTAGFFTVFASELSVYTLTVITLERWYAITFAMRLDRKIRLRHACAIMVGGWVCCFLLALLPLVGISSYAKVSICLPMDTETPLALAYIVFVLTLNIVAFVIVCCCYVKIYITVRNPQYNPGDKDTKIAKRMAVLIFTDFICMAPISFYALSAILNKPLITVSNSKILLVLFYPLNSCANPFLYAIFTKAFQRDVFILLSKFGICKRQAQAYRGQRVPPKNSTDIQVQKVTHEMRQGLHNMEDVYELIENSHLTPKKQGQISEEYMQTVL
Method in brief: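 TSHR-transfected HEK293 cells (2000/well) in HEPES-buffered HBSS with 70 uM RO 20-1724 were stimulated with 4 nM TSH (EC80, final) in the presence of compound. cAMP was measured by HTRF competition after lysis and 30 min at RT.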

[15] = molecular target: Thyrotropin-releasing hormone receptor (Homo sapiens) (UniProt P34981); assay: qHTS for Small Molecule Agonists and Allosteric Enhancers of Human TRH Receptor: Validation Screen for Agonists (AID 493127;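 active = calcium activation more than 3 SD above the typical response in the agonist read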; note: 0% is about no effect); conditions: TRH receptor agonist cell assay; at 2 µM; active compounds read high
Chain of Thyrotropin-releasing hormone receptor (Homo sapiens) (P34981 whole entry, looked up): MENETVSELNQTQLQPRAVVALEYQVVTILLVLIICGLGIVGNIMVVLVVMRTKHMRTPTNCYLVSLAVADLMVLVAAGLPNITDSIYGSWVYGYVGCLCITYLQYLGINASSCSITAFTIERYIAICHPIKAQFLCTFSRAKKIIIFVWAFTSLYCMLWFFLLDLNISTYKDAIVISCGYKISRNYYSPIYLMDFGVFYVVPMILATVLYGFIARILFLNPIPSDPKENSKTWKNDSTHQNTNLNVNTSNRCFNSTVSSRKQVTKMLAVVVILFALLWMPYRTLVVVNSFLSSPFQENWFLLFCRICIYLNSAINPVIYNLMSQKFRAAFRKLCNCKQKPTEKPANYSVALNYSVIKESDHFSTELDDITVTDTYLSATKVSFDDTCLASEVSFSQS
Method in brief: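 TRHR cells loaded with fluo-8 calcium dye; FDSS kinetic fluorescence (Ex 480/Em 530) read at 1 s/cycle after 23 nL compound addition. Agonist-mode calcium response recorded before the 10 nM TRH (EC20) addition.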

[16] = Validation screen for small molecules that induce DNA re-replication in SW480 colon adenocarcinoma cells (AID 504364); note: 0% is about no effect
Method in brief: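 SW480 cells (250/well) exposed 48 h at 37 C, 5% CO2, then Hoechst-stained 40 min. Nuclear DNA content imaged by fluorescence scanning (405 nm excitation, 500-530 nm emission); re-replication scored as increased nuclei with elevated intensity.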

[17] = molecular target: DNA dC->dU-editing enzyme APOBEC-3G (Homo sapiens) (UniProt Q9HC16); assay: qHTS for inhibitors of Vif-A3G interactions: Validation (AID 588379); note: 0% is about no effect
Chain of DNA dC->dU-editing enzyme APOBEC-3G (Homo sapiens) (Q9HC16 whole entry, looked up): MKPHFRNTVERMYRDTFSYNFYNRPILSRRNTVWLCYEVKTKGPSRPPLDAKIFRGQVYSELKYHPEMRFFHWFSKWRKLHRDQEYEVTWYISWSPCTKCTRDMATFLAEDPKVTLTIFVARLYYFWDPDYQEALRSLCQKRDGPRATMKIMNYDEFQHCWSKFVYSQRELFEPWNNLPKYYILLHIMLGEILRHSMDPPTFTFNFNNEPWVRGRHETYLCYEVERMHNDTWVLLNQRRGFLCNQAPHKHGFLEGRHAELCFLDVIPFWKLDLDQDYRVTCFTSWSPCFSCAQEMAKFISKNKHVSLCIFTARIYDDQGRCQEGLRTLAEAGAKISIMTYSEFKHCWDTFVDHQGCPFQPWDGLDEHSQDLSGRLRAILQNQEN
Method in brief: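 HeLa cells stably expressing Vif and A3G-eYFP, 700 cells/well, incubated overnight at 37 deg C, then exposed to compound overnight at 37 deg C. Inhibition of Vif-mediated degradation read as increased yellow fluorescence (Ex 488/Em 500-530) by laser-scanning cytometry.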

[18] = test system: Zika virus NS2B-NS3 protease; assay: Primary screen GU AMC qHTS for Zika virus inhibitors (AID 1347154);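 note: 0% = no-inhibitor control and -100% = no-enzyme control; nearly all actives have a fitted effect of over 70% in size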
Method in brief: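 Unlinked Zika NS2B hydrophilic domain–NS3 protease complex at 25 nM in 10 mM Tris-HCl pH 8.0, 0.01% Tween 20, with an AMC peptide substrate. Fluorescence change (340/450 nm) over 15 min at room temperature, normalized to controls, fitted to 4-parameter Hill.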

[19] = Primary qHTS for small molecule stabilizers of the endoplasmic reticulum resident proteome: Secreted ER Calcium Modulated Protein (SERCaMP) assay (AID 1508630); note: % is set by controls: 0 for no effect and ±100 for the full control effect
Method in brief: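 GLuc-SERCaMP-expressing SH-SY5Y cells, pretreated 16 h with compound, are challenged with thapsigargin to empty ER calcium stores; after 4 h, coelenterazine is added directly to the medium and luminescence is imaged.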

O=C(OCCN1CCCCC1)c1c[nH]c2ccccc12
active: Potency [1] 10 µM | Potency [5] 8.91 µM
inactive: Potency [2] | Potency [3] | Potency [4] | Potency [6] | outcome [7] | Potency [8] | Potency [9] | Potency [10] | Potency [11] | Potency [12] | outcome [13] | outcome [14] | activation [15] 1.38% | outcome [16] | Potency [17] | Potency [18] | Potency [19]
